High-throughput results as filed in PubChem BioAssay.
Peg3 imprint: qHTS Assay for Compounds that Induce Erasure of Genomic Imprints | 110,000 compounds, 0.02% hits | mouse ES Peg3-LacZ reporter, beta-gal luminescence, 40 h | AID 1948, 2009 | Potency, µM (highest dose often 60.7 µM), for the others: top-dose activity change, positive = activation, actives largely listed as activators
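Readout: BetaGlo luminescence (5 min, room temp) for LacZ from the normally silent maternal Peg3 allele in female Peg3LacZ-Neo ES cells. Cells 300/well, 40 h, 37C, 5% CO2. Data normalized per plate to negative controls.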
p53ts 39C tox: qHTS Screen for Compounds that Selectively Target Cancer Cells with p53 Mutations: Cytotoxicity of p53ts Cells at the Nonpermissive Temperature; H1299-p53A138V viability at 39C, ATP luminescence, 24 h; Potency, µM (series often up to 46.1 µM), without a hit: top-dose activity change, negative = cell killing, most hits filed as cytotoxic; 130,000 compounds, 1.5% hits; also: % is scaled to controls: 0 for no effect and ±100 for the full control effect; nearly all actives have a fitted effect of over 55% in size
IkB sig inh: IkB Signaling. ABC-DLBCL IkBa-CBG/CBR dual luciferase ratio, 4 h; response scale: scaled: untreated 0%, proteasome inhibitor 100%. Potency, µM (series often up to 57.1 µM), for inactives: at the highest dose IkBa stabilization activation. 110,000 compounds, 0.04% hits; active = well fitted curve in the direction sought with a large enough effect in the signal ratio, not every such curve was filed as active; inconclusive = small, poorly fitted or top-dose-only effect, or a change in a side signal; the % refers to the signal ratio;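 also: the direction sought is a rising ratio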
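Curves were fitted separately to fusion (green), unfused (red) and ratio luminescence, then classed by r2, magnitude and activity. Cells: OCI-Ly3, 4 h compound plus doxycycline at 37C; 10 uM MG-132 defined full response.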
p53ts 32C tox: qHTS Screen for Compounds that Selectively Target Cancer Cells with p53 Mutations: Cytotoxicity of p53ts Cells at the Permissive Temperature; H1299-p53A138V at 32C, ATP luminescence viability, 24 h; Potency, µM (doses to about 46.1 µM), for the others: top-dose activity change, negative = cytotoxicity, actives largely listed as cytotoxic; 130,000 compounds, 0.93% hits; AID 924, 2007;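 also: 0% = DMSO and -100% = full killing by reference compound; nearly all actives have a fitted effect of over 55% in size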
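Cells: H1299 p53ts (A138V), 600/well, pre-incubated 16–30 h at 37C. Cpd up to 46 uM, 24 h, 32C. Readout: ATPlite luminescence, 20 min RT. Normalization: DMSO vs tamoxifen 100 uM. AC50 by Hill equation.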
An asterisk follows results filed as active; ? = inconclusive; . = no result given; [ ] = remark or other dose. Only some compounds are listed: those with a hit (about 1.7% of all), similar ones and a draw of the others. Unless noted, calls follow the shape of the dose curve; as a rule, active = well fitted curve in the direction sought with a large enough effect; inconclusive = small, poorly fitted or top-dose-only effect, or another doubt; inactive = no such curve, though single readings can be large; an effect the other way counts as inactive or inconclusive. Potency is read from the fitted curve at half-maximal effect.

SMILES	Peg3 imprint	p53ts 39C tox	IkB sig inh	p53ts 32C tox
O=C(c1cc2ccc3cccnc3c2[nH]1)N1CCN(c2ccc(Cl)cc2)CC1	-3.2%[10.9 µM]	-20.9%	0.3%	-4.2%
CC(=O)Nc1ccc(SCC(=O)c2cc(C)n(Cc3cccs3)c2C)cc1	-26.7%	2.51µM*	0.4%	2.51µM*
COc1ccccc1N1CCN(c2ccc(-c3ccccc3)nn2)CC1	.	2µM*	3.98µM*	3.16µM*
COC(=O)c1ccc(C(NC(=O)OCc2ccccc2)/C(F)=C/[C@@H](C)C(=O)NCc2ccc(-c3ccccc3)cc2)cc1 (some centres undefined)	-13.9%	-3.3%	.	-2.4%
OC(CNCc1ccco1)COc1ccccc1 (centres undefined)	-19.0%	2.7%	1.2%	6.3%
CCc1ccc(C(=O)c2cn(CC(=O)Nc3ccc4c(c3)OCO4)c3cc(OC)c(OC)cc3c2=O)cc1	-8.2%[10.9 µM]	-11.5%	?	2.3%
CC(C)c1ccc2oc(-c3ccc(N)cc3)nc2c1	-52.5%	6.31µM*	?	6.31µM*
CC(C)c1ccc(NC(=O)c2cnc3sc(N4CCOCC4)nn3c2=O)cc1	-13.3%[10.9 µM]	?	?	?
CCOC(=O)c1c(N)sc(C(=O)Nc2ccc3c(c2)OCO3)c1C	-91.0%	2.51µM*	?	3.98µM*
COc1cccc(CNC(=O)c2cccc(NC(=O)c3nsc4ccccc34)c2)c1	-12.3%[10.9 µM]	?	?	-18.4%
OCCNCCCOc1cccc(Cl)c1Cl	-33.9%	12.6µM*	-0.6%	?
CCOC(=O)C1CCN(C(=O)C2CCN(C3=NS(=O)(=O)C(c4ccc(C)cc4)=C3CC)CC2)CC1	7.9%[10.9 µM]	2.2%	1.3%	4.6%
Cc1ccc(C(=O)c2cn(Cc3cccc(F)c3)c3nc(C)ccc3c2=O)cc1	7.2%[10.9 µM]	1.3%	?	7.9%
Clc1cccc(-c2nc(-c3ccccn3)no2)c1	-92.7%	3.16µM*	?	5.01µM*
O=C(CSc1nc2c([nH]c3ccccc32)c(=O)n1-c1ccccc1F)Nc1ccccc1C(F)(F)F	?	-16.3%	?	-14.7%
CCCC(c1nnnn1Cc1ccc(F)cc1)N1CCN(C2CCCCC2)CC1 (centres undefined)	3.6%	20µM*	0.5%	?
CSc1n[nH]c(NCc2ccc(C)cc2)n1	.	14.1µM*	.	11.2µM*
O=C(/C=C/Nc1cccc(O)c1)c1ccccc1	-81.0%	7.94µM*	?	3.98µM*
Cc1ccc2oc(-c3ccco3)nc2c1	-1.5%	-5.1%	-2.5%	-9.6%
CC1CCN(c2nc(-c3ccncc3)nc3ccccc23)CC1	-14.0%	37.3%	?	6.0%
COc1cc(/C=C/C(=O)N2CCCCC2=O)cc(OC)c1OC	-27.3%	12.6µM*	.	12.6µM*
Cc1ccc2nc(N(Cc3cccnc3)C(=O)c3cccs3)sc2c1	-10.8%[10.9 µM]	-27.5%	?	-4.0%
COc1ccc(Cn2c(=O)n(Cc3ccco3)c(=O)c3oc4ccccc4c32)cc1	9.5%[10.9 µM]	-20.8%	0.2%	5.6%
CCOc1ccccc1NC(=O)c1cc2ccc3cccnc3c2[nH]1	11.3%[10.9 µM]	?	3.4%	-12.7%
O=C(Nc1ccc(Br)cc1)c1ccc(F)c(S(=O)(=O)NC2CCCCCC2)c1	-25.2%[10.9 µM]	12.6µM*	?	?
SMILES	Peg3 imprint	p53ts 39C tox	IkB sig inh	p53ts 32C tox
Oc1c(C(c2ccccc2F)N2CCOCC2)sc2nc(-c3ccco3)nn12 (centres undefined)	-17.8%[10.9 µM]	-3.3%	-2.8%	1.0%
CCN(CCNC(=O)C1CCN(Cc2nc(-c3cccc(Cl)c3)oc2C)CC1)c1ccccc1	-20.3%	15.8µM*	?	12.6µM*
Cc1ccc(C)c(Nc2nn3c(=O)c4ccc(C(=O)NCc5ccccc5)cc4nc3s2)c1	3.4%[10.9 µM]	12.6µM*	?	?
COc1cc(/C=C/C(=O)O)cc(OC)c1OC	14.3%	2.1%	.	-7.2%
CNc1nc(-c2cccc(C#N)c2)nc2ccccc12	1.26µM*	-7.6%	-2.9%[11.4 µM]	6.1%
C[C@@H]1C[C@@H]([C@@H](C)CC2CC(=O)NC(=O)C2)C(=O)[C@@H](C)C1	-32.5%	.	.	.
CCCCN(CC)S(=O)(=O)c1ccc(C(=O)Nc2nnc(CSC)o2)cc1	-29.8%	25.1µM*	4.6%	-25.6%
Clc1ccc(-n2ncc3c(NC4CCCC4)ncnc32)cc1	-14.0%[10.9 µM]	15.8µM*	?	12.6µM*
CC(=O)c1cccc(NC(=O)c2cccn2-c2nnc(N3CCCCC3)s2)c1	-4.9%[10.9 µM]	-10.8%	2.0%	-10.3%
Cc1ccc(-n2ncc3c(N4CCN(C)CC4)ncnc32)cc1Cl	-21.9%[10.9 µM]	?	?	-6.6%
CSc1ccc(CCNC(=O)C(C)n2c(C)c3cnn(-c4ccccc4)c(=O)c3c2C)cc1 (centres undefined)	-12.1%[10.9 µM]	-7.6%	?	-1.2%
CCN(Cc1ccccc1)S(=O)(=O)c1ccc(C(=O)Nc2nnc(-c3ccccc3OC)o2)cc1	-15.0%	12.6µM*	-0.5%	-2.1%
COc1ccc(NC(=O)CSc2nc(-c3cccs3)cc(C(F)(F)F)n2)c(OC)c1	-14.0%[10.9 µM]	-10.0%	-3.4%	-6.3%
S=C(Nc1ccccc1)Nc1ccccc1C#Cc1ccccc1	-20.1%	-22.5%	.	-20.0%
COc1ccc(CN(Cc2ccco2)c2cnc(S(C)(=O)=O)nc2C(=O)Nc2ccc(C)c(C)c2)cc1	-17.2%[10.9 µM]	-3.2%	?	5.5%
CC(=O)NC1C(O)C[C@@](O)(C(=O)O)OC1[C@@H](O)C(O)CO (some centres undefined)	-5.0%	3.7%	.	-0.6%
CC1CCCCN1c1nc(-c2ccc(C(C)(C)C)cc2)nc2ccccc12 (centres undefined)	-7.1%[10.9 µM]	10µM*	8.2%	10µM*
Cc1ccc(-c2cc(C(=O)N3CCCC3)no2)cc1	-79.8%	7.94µM*	?	7.94µM*
CN(C)C(=O)c1ccc(-c2nccc(NCc3cccs3)n2)cc1	?	-13.1%	-0.5%[11.4 µM]	5.9%
COc1ccc(-c2cc(C(=O)N3CCCCC3)no2)cc1OC	-38.2%	-22.6%	?	-20.3%
Cc1cccc(-n2ncc3c(Nc4c(C)cc(C)cc4C)ncnc32)c1	-13.4%[10.9 µM]	-2.4%	?	11.2%
NCCC[C@@H](CC(=O)N[C@@H]1CCNC[C@H]1C(=O)N[C@H](CC(=O)N[C@@H](CCC(=O)O)CC(=O)O)Cc1c[nH]c2ccccc12)NC(=O)C[C@H](Cc1ccccc1)NC(=O)[C@@H]1CCCC[C@H]1N	.	.	0.9%	.
COc1ccc2nc3c(cc2c1)Cc1ccccc1-3	-96.0%	0.794µM*	.	0.794µM*
CC(C)C(=O)Nc1cccc(NC(=O)c2cc3ccccc3o2)c1	-43.6%	?	?	?
O=C1O/C(=C\Br)CC[C@@H]1c1cccc2ccccc12	.	20µM*	4.8%	20µM*
Cc1cccc(NC(=O)c2cnc3sccn3c2=O)c1	-19.6%	10µM*	2.1%	7.94µM*
